Each structure is given as a SMILES string. Where “and” joins values, the source holds several entries; their conditions need not be identical. Equal values may be shown once. The campaign covered roughly 360,000 compounds. About 16,000 (4.4%) were called active. Inconclusive results (about 9%) are left out. This is one part of a sample in which actives are shown more often than they occur. Calls follow the shape of the dose curve; as a rule, active = well fitted inhibition curve with a large enough effect; inconclusive = small, poorly fitted or top-dose-only effect; inactive = no such curve, though single readings can be large or run the other way. A structure can be active in one record and inactive in another.
% is scaled to controls: 0 for no effect and ±100 for the full control effect; potency is read from the fitted curve at half-maximal effect.

Chain of Bromodomain adjacent to zinc finger domain protein 2B (Homo sapiens) (Q9UIF8 whole entry, looked up, the tested form may be a part): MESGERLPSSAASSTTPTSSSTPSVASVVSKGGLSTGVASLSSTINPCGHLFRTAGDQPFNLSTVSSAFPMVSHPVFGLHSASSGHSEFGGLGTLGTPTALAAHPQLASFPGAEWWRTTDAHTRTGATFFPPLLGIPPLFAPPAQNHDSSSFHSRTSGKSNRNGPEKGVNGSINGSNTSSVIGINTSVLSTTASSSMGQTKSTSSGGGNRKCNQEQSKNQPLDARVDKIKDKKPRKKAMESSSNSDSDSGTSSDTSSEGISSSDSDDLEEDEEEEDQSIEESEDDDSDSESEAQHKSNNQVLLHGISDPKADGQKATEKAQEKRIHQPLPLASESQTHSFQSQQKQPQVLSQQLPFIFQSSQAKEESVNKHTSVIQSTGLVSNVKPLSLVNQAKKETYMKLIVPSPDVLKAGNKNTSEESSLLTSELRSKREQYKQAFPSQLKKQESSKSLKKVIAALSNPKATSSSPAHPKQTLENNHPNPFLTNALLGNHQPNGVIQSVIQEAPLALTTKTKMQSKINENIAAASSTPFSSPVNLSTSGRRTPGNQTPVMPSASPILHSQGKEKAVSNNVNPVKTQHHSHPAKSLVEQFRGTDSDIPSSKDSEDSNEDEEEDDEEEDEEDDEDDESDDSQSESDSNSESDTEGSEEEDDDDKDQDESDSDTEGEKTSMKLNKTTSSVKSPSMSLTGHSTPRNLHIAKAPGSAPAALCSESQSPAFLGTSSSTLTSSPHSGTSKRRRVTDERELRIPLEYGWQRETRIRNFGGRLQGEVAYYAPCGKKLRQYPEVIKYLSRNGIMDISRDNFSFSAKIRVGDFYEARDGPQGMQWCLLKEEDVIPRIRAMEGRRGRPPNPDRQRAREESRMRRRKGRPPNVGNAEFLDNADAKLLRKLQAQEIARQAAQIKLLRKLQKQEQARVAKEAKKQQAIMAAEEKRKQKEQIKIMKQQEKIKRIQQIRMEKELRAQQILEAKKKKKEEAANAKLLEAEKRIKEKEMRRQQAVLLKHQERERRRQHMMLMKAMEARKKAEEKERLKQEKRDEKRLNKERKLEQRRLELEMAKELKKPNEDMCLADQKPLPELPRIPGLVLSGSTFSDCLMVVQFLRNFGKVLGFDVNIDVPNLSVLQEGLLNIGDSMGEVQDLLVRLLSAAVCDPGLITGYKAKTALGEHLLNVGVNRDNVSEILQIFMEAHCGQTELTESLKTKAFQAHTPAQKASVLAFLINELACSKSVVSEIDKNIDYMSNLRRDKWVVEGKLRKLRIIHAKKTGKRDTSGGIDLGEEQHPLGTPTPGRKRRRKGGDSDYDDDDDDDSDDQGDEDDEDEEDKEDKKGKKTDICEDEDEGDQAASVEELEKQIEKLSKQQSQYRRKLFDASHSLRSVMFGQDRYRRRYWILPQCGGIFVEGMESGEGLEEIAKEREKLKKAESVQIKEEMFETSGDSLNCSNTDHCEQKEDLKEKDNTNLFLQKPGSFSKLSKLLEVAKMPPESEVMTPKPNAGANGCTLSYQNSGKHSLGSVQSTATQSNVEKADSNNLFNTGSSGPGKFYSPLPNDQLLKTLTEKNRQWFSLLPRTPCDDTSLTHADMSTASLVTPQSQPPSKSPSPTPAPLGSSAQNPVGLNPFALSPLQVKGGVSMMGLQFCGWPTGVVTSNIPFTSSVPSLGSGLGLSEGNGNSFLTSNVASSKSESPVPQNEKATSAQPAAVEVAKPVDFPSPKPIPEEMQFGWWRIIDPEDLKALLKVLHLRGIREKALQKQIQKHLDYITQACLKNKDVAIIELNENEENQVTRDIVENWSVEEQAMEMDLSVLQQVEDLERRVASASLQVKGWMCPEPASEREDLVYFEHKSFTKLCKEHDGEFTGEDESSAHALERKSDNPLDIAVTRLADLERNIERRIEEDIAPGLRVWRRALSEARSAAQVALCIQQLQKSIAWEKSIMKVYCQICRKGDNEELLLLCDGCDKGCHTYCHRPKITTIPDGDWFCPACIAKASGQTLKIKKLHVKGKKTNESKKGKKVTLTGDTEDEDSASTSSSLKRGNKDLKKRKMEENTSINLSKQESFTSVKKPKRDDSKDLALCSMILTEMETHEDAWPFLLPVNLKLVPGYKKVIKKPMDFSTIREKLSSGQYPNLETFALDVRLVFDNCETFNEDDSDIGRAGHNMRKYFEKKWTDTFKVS

This assay deals with Bromodomain adjacent to zinc finger domain protein 2B (Homo sapiens) (UniProt Q9UIF8). Description: qHTS Assay for Inhibitors of BAZ2B. Also: nearly all actives have a fitted effect of over 60% in size. As to conditions: AlphaScreen BAZ2B-H3K14Ac peptide displacement; series mostly up to 114 µM; activity change, negative = inhibition: at the top concentration. The method, boiled down:
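Inhibition is scored as reduced AlphaScreen emission. The BAZ2B/b-H3(5-23)K14Ac complex (50 nM each) in PBS pH 7.4, 0.01% Tween-20 meets compound (up to 110 uM) for 30 min at RT before bead addition.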
Regarding `Cc1ccc(C(=O)CSc2nc(-c3ccccc3)nc3c2CCCC3)c(C)c1`, the “activity change, negative = inhibition” value is 28.9% (inactive).

As for `O=C(OCN1C(=O)c2ccccc2C1=O)/C(=C\c1ccco1)NC(=O)c1ccccc1`, the “activity change, negative = inhibition” value is -5.64% (inactive).

In the case of `CC(C)NC(=O)C1CCC(Cn2c(=O)c3sccc3n(Cc3ccc(F)cc3)c2=O)CC1` (configuration not stated), the “activity change, negative = inhibition” value is -5.59% (inactive).

Turning to `Cc1oc2cc([N+](=O)[O-])c(O)c([N+](=O)[O-])c2c1C(=O)c1ccc(Br)cc1`, the Potency was 35.5 µM (active).

Take `Cc1ccc(Cl)cc1NC(=O)COC(=O)CC(C)(C)C`: the “activity change, negative = inhibition” value is -1.46% (inactive).

Consider `CCc1ccccc1N1C(=O)CN(S(=O)(=O)CC)CC1(C)C(=O)NC1CCCCC1` (configuration not stated), for which the “activity change, negative = inhibition” value was 4.83% (inactive).

Take `COc1ccccc1CCNC(=O)c1cccn1-c1nnc(N2CCCCC2)s1`: the “activity change, negative = inhibition” value is -16.4% (inactive).

For `CCOc1ccccc1N1CCN(C(=O)c2ccc3[nH]c(C)c(C)c3c2)CC1`, the Potency is 44.7 µM (active).

As for `O=C(CN1C(=O)CCC1=O)Nc1ccc(S(=O)(=O)N2CCOCC2)cc1`, the “activity change, negative = inhibition” value was -5.81% (inactive).

Turning to `COCc1ccc(CN2CCC(Oc3ccc(C(=O)NCc4ccccn4)cc3)CC2)o1`, the “activity change, negative = inhibition” value was 0.52% (inactive).

On to `O=S(=O)(c1cccs1)N1CCN(Cc2ccccc2)CC1`, for which the “activity change, negative = inhibition” value is 4.84% (inactive).

In the case of `Cc1nn(C)c2c1c(C(F)(F)F)cc(=O)n2C(C)C(=O)NCc1ccc(Cl)cc1` (configuration not stated), the “activity change, negative = inhibition” value is -3.38% (inactive).

Take `CC(=O)c1ccc(N2CCN(C(=O)CCc3ccccc3)CC2)cc1`: the “activity change, negative = inhibition” value was 8.19% [at 0.457 µM] (inactive).

For `Cc1c(CCC(=O)O)c(=O)oc2cc(OCc3ccc(Br)cc3)ccc12`, the “activity change, negative = inhibition” value was -16.1% (inactive).

Regarding `Cc1ccc2nc(N3CCN(c4cccc(Cl)c4)CC3)c3nnnn3c2c1`, the “activity change, negative = inhibition” value was -7.42% (inactive).

As for `COCCNC(=O)c1ccc2c(c1)N(Cc1cccc(Cl)c1)C(=O)c1ccccc1S2(=O)=O`, the “activity change, negative = inhibition” value was 6.11% (inactive).

Regarding `Cc1ccc(-c2nn3c(=O)cc(CN4CCN(C(=O)Nc5cccc(C(F)(F)F)c5)CC4)nc3s2)cc1`, the “activity change, negative = inhibition” value is -22.9% (inactive).

`O=C(CSc1nc2c(c(=O)[nH]1)CN(Cc1ccc3c(c1)OCO3)CC2)Nc1cc(F)ccc1F`: the “activity change, negative = inhibition” value is 0.671% (inactive).

Regarding `Cc1cc(C)cc(NC(=O)CSc2oc(-c3ccccc3)nc2S(=O)(=O)c2ccc(Cl)cc2)c1`, the “activity change, negative = inhibition” value is -13% (inactive).

`CCOc1ccc(-c2nonc2NC(=O)c2oc3ccc(C)cc3c2C)cc1OCC`: the “activity change, negative = inhibition” value is 1.66% (inactive).

Turning to `CCOc1ccc(S(=O)(=O)c2cn(Cc3ccc(OC)cc3)c3ccc(F)cc3c2=O)cc1`, the “activity change, negative = inhibition” value is -5.21% (inactive).

On to `CC(C)c1ccc2c(c1)c(SC(C)(C)C)c(CC(C)(C)C(=O)O)n2Cc1ccc(Cl)cc1`, for which the Potency result is “inactive and 50.1 µM (active)”.

In the case of `CN(C)S(=O)(=O)c1ccc(Oc2ccc(S(=O)(=O)N(C)C)cc2)cc1`, the “activity change, negative = inhibition” value is 0.486% (inactive).

Turning to `Cc1ccn2c(=O)nc(SCC(=O)NCc3ccc4c(c3)OCO4)nc2c1`, the Potency was 56.2 µM (active).

Turning to `O=C(COc1ccccc1[N+](=O)[O-])N/N=C/c1ccc[nH]1`, the “activity change, negative = inhibition” value was -11.5% (inactive).

Consider `Cc1c(C(=O)Nc2cccc(Cl)c2)oc2ccc(S(=O)(=O)N3CCOCC3)cc12`, for which the “activity change, negative = inhibition” value is 4.68% (inactive).

With `COc1ccccc1-c1nnc(SCC(N)=O)o1`, the “activity change, negative = inhibition” value was -1.92% (inactive).

For the compound `CCOC(=O)c1ccc(NC(=O)Cc2cccs2)cc1`, the “activity change, negative = inhibition” value is 4.75% (inactive).

With `N#Cc1nc(/C=C/c2ccc(F)cc2)oc1NC1CCCCC1`, the “activity change, negative = inhibition” value was -4.26% (inactive).

For the compound `CCCCCn1c(CCNC(=O)c2ccc(F)cc2)nc2ccccc21`, the “activity change, negative = inhibition” value was 0.99% (inactive).

In the case of `C/C=C\C=C\C(=O)N1CC2(CC(c3cccc(NC(=O)/C(C)=C\C)c3)=NO2)C[C@H]1C(N)=O` (some centres not stated), the “activity change, negative = inhibition” value was -9.61% (inactive).

As for `O=C(Nc1nnc(C2=COCCO2)o1)c1ccc([N+](=O)[O-])s1`, the Potency is 79.4 µM (active).

As for `Cc1cccc(C(=O)N2CCc3cc(CNC(=O)Cc4ccc(F)cc4)ccc32)c1`, the “activity change, negative = inhibition” value was -4.43% (inactive).

On to `CN(C)c1ccc(C(CNS(=O)(=O)c2cc(F)ccc2F)N2CCOCC2)cc1` (configuration not stated), for which the “activity change, negative = inhibition” value was -25.9% (inactive).

Turning to `Cc1cc(C)c2nc(-c3ccco3)cc(C(=O)O)c2c1`, the Potency was 39.8 µM (active).

`COc1ccc(NC(=O)c2ccc3oc(=O)c(S(=O)(=O)c4ccc(F)cc4)cc3c2)c(OC)c1`: the “activity change, negative = inhibition” value was -14.1% (inactive).

As for `CC(=O)c1ccc(NC(c2ccc(F)cc2)c2nnc(-c3ccccc3)o2)cc1` (configuration not stated), the “activity change, negative = inhibition” value is -12.5% (inactive).

As to `Cc1ccc2oc(=O)c3cnn(CC(=O)N4CCN(c5cccc(Cl)c5)CC4)c3c2c1`, the “activity change, negative = inhibition” value is 2.22% (inactive).

With `O=C(CSc1nc(=O)n(Cc2cccnc2)c2c1CCC2)Nc1ccc(F)cc1F`, the “activity change, negative = inhibition” value is 4.35% (inactive).

Turning to `COc1ccc(/C=C2/SC(=O)N(CCCCCC(=O)Nc3ccccc3C(=O)O)C2=S)cc1`, the Potency is 56.2 µM (active).

`Nc1ccc(Nc2ccccc2)cc1`: the Potency was 35.5 µM (active).

Take `Cc1cc(C(=O)O)ccc1[N+](=O)[O-]`: the “activity change, negative = inhibition” value was -31.3% (inactive).

With `CCOC(=O)c1ccc(NC(=O)CC2C(=O)N(c3ccccc3)C(=O)N2Cc2cccs2)cc1` (configuration not stated), the “activity change, negative = inhibition” value was -17.8% (inactive).

For the compound `COc1ccc(/C=C/C(=O)N2CCCC2)cc1OC`, the “activity change, negative = inhibition” value was 2.76% (inactive).

Consider `COc1cccc(CNC(=O)CSc2c3c(nc4cc(Cl)ccc24)CCCC3)c1`, for which the “activity change, negative = inhibition” value is 1.25% (inactive).

With `CCOCCCNC(=O)c1c(NC(=O)c2nc(SC)ncc2Cl)sc2c1CCCC2`, the “activity change, negative = inhibition” value was -6% (inactive).

Regarding `Cc1oc2ccc(O)c(CN3CCC(C)CC3)c2c1C(=O)Nc1ccccc1`, the “activity change, negative = inhibition” value was -11.6% (inactive).

(Values after PubChem BioAssay AID504333 (National Center for Advancing Translational Sciences (NCATS), 2011).)
